Results from PubChem BioAssay (NCATS).
“And” between values parts separate entries of the source, which are not always exact repeats. Identical values can stand only once. Inconclusive results are not listed. Where a call stands in place of a potency, no number is given. Values without a mark were called inactive. The source made the active and inactive calls. Calls follow the shape of the dose curve; as a rule, active = well fitted curve in the direction sought with a large enough effect; inconclusive = small, poorly fitted or top-dose-only effect, or another doubt; inactive = no such curve, though single readings can be large; an effect the other way counts as inactive or inconclusive.

Legend:
[1] = biological target: Cellular tumor antigen p53 (Homo sapiens) (UniProt P04637); test: Primary qHTS for small molecule compounds that upregulate eGFP-tagged delta133p53alpha (in N-terminal) cells. (AID 2060322); settings: NCI-H358 eGFP-delta133p53alpha fluorescence, 24 h; activation: hits give high values; also: nearly all actives have a fitted effect of over 75% in size; also: potency is read from the fitted curve at half-maximal effect; as to activation: series mostly up to about 56 µM
Method in brief: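 NCI-H358 cells pre-induced 24 h with 10 ng/ml doxycycline to express N-terminal eGFP-delta133p53alpha, then dosed 24 h at 37C without doxycycline; fixed, Hoechst-stained, GFP intensity by laser scanning cytometry, normalized to DMSO (0%) and 57.5 uM 5-azacytidine (100%).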

[2] = biological target: Aldehyde dehydrogenase, mitochondrial (Homo sapiens) (UniProt P05091); test: qHTS for Inhibitors of the Aldehyde Dehydrogenase Family (ALDH2) Primary screen (AID 2061308); also: nearly all actives have a fitted effect of over 55% in size
[3] = biological target: Retinaldehyde dehydrogenase 3 (Homo sapiens) (UniProt P47895); test: qHTS for Inhibitors of the Aldehyde Dehydrogenase Family (ALDH1A3) Validation screen (AID 2061312); also: nearly all actives have a fitted effect of over 45% in size
[4] = biological target: Retinaldehyde dehydrogenase 3 (Homo sapiens) (UniProt P47895); test: qHTS for Inhibitors of the Aldehyde Dehydrogenase Family (ALDH1A3) Primary screen (AID 2061315)
[5] = BET inhibitor-based combinations targeting novel dependencies in MECOM-rearranged (r) AML: SET-2 cell line (AID 2202231); settings: SET-2 AML cells viability, CellTiter-Glo luminescence, 48 h; viability: hits give low values, series mostly up to about 46 µM; also: nearly all actives have a fitted effect of over 35% in size
Method in brief: (§1)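 Readout: CellTiter-Glo luminescence. Exposure: 48 h, 11 concentrations, 500 cells/well. Metric: AUC and within-line Z-AUC after DMSO/empty-well normalization.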

[6] = BET inhibitor-based combinations targeting novel dependencies in MECOM-rearranged (r) AML: UCSD-AML1 cell line (AID 2202235); also: nearly all actives have a fitted effect of over 40% in size; also: potency is read from the fitted curve at half-maximal effect
Method in brief: (§2)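 Seeding density was 500 cells/well, and drug exposure lasted 48 hr under standard culture conditions. Read-out used CellTiter-Glo reagent with a 15 min room-temperature incubation before luminescence measurement; AUC and Z-AUC summarize the normalized responses.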

[7] = BET inhibitor-based combinations targeting novel dependencies in MECOM-rearranged (r) AML: AML-191 cell line (AID 2202236; also: nearly all actives have a fitted effect of over 35% in size; also: potency is read from the fitted curve at half-maximal effect)
Method in brief: as §1

[8] = BET inhibitor-based combinations targeting novel dependencies in MECOM-rearranged (r) AML: AML-194 cell line (AID 2202237; also: nearly all actives have a fitted effect of over 40% in size; also: potency is read from the fitted curve at half-maximal effect)
Method in brief: as §1

[9] = BET inhibitor-based combinations targeting novel dependencies in MECOM-rearranged (r) AML: OCI-AML3 cell line (AID 2202232); settings: Potency: OCI-AML3 viability; also: nearly all actives have a fitted effect of over 35% in size; also: potency is read from the fitted curve at half-maximal effect
Method in brief: as §1

[10] = BET inhibitor-based combinations targeting novel dependencies in MECOM-rearranged (r) AML: MV-4-11 cell line (AID 2202233); also: potency is read from the fitted curve at half-maximal effect; nearly all actives have a fitted effect of over 45% in size
Method in brief: as §2

[11] = BET inhibitor-based combinations targeting novel dependencies in MECOM-rearranged (r) AML: HNT-34 cell line (AID 2202234); also: nearly all actives have a fitted effect of over 35% in size; also: potency is read from the fitted curve at half-maximal effect
Method in brief: as §2

Cellular tumor antigen p53 (Homo sapiens), sequence (P04637 whole entry, looked up): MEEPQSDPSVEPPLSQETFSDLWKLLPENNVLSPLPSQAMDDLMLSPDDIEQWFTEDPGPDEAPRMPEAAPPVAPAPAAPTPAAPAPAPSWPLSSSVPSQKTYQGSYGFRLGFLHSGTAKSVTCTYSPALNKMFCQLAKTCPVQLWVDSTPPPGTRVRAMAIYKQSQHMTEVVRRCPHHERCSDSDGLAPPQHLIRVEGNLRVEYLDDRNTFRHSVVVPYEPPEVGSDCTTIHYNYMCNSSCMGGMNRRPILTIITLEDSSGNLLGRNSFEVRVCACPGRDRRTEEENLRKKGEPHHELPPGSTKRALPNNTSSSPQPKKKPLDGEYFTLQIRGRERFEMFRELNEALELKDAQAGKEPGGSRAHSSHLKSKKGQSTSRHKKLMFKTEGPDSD

Row | SMILES | activation [1] | Potency [2] | Potency [3] | Potency [4] | viability [5] [%] | Potency [6] | Potency [7] | Potency [8] | Potency [9] | Potency [10] | Potency [11] | Potency [1]
1 | Cc1nc(C(=O)NCC(=O)O)c(O)c2ccc(Oc3ccccc3)cc12 | 24.6% and -12.3% | inactive | inactive | inactive | 96.3 | inactive | inactive | inactive | – | – | – | –
2 | CC(C)N(CCCNC(=O)Nc1ccc(C(C)(C)C)cc1)C[C@H]1O[C@@H](n2cc(Br)c3c(N)ncnc32)[C@H](O)[C@@H]1O | -6.7% | inactive | inactive | inactive | – | inactive | – | 23500 nM (active) | 23500 nM (active) | 20900 nM (active) | 26300 nM (active) | –
3 | CCN(c1cc(-c2ccc(CN3CCOCC3)cc2)cc(C(=O)NCc2c(C)cc(C)[nH]c2=O)c1C)C1CCOCC1 | -17.7% | inactive | inactive | inactive | 94.8 | inactive | inactive | inactive | – | – | inactive | –
4 | CC(C)C(=O)Nc1ncc(-c2cc(C(F)F)nn2-c2c(Cl)cccc2Cl)s1 | 35.2% and 29.6% | inactive | inactive | inactive | – | inactive | – | – | 23500 nM (active) | 20900 nM (active) | 16600 nM (active) | –
5 | Cn1cc(-c2cnn3c(N)c(Br)c([C@@H]4CCCNC4)nc23)cn1 | 3.82% | inactive | inactive | inactive | – | – | – | – | 13200 nM (active) | 468 nM (active) | – | –
6 | O=C(Nc1ncc(-c2cc(C(F)F)nn2-c2c(Cl)cccc2Cl)s1)C1CC1 | 7.16% | inactive | inactive | inactive | – | 833 nM (active) | 934 nM (active) | 742 nM (active) | 833 nM (active) | 1050 nM (active) | 742 nM (active) | –
7 | c1ccc(CNc2nc(N3CCOc4ccccc43)nc3c2CCCC3)cc1 | -5.48% and -6.21% | inactive | inactive | inactive | – | – | – | inactive | inactive | – | – | –
8 | CN1CCN(Cc2ccc(NC(=O)Nc3ccc(Oc4cc(NC(=O)C5CC5)ncn4)cc3)cc2C(F)(F)F)CC1 | – | inactive | inactive | inactive | – | 372 nM (active) | 590 nM (active) | 833 nM (active) | 372 nM (active) | 3.7 nM (active) | 46.8 nM (active) | 968 nM (active)
